In paper PMC11995724, “Antibiotic target discovery by integrated phenotypic and activity-based profiling of electrophilic fragments” (Cell chemical biology, 2025):
Screen size: about 3,200 compounds; about 110 (3.4%) showed an effect of 50% or more. Shown is part of a subset that was picked to be rich in strong results.

System: T1, V. cholerae SAD30
T1 construct: SAD30
Parameters: species or system S. aureus MSSA476 (TSB) or V. cholerae SAD30 (LB); 384-well bacterial growth screen at 25 uM, OD600 relative to DMSO control
Conditions: relative growth, OD600, LB; 25 µM; inhibitor

Row | SMILES | % of control remaining
1 | Cc1cc(-n2c(C)cc(C(=O)CCl)c2C)no1 [10-C18, 2-chloro-1-[2,5-dimethyl-1-(5-methyl-1,2-oxazol-3-yl)-1H-pyrrol-3-yl]ethan-1-one] | 106.137%
2 | C=CC(=O)NC(C)c1cn(-c2ccccc2)nn1 (stereo not drawn) [1-N04, N-[1-(1-phenyl-1H-1,2,3-triazol-4-yl)ethyl]prop-2-enamide] | 110.893%
3 | COc1ccccc1CN1C(=O)C=CC1=O [10-P21, 1-[(2-methoxyphenyl)methyl]-2,5-dihydro-1H-pyrrole-2,5-dione] | 42.8599%
4 | O=C1C=CC(=O)N1c1cccc([N+](=O)[O-])c1 [10-P15, 1-(3-nitrophenyl)-2,5-dihydro-1H-pyrrole-2,5-dione] | 35.6906%
5 | C=CC(=O)N1Cc2ccccc2C[C@@H]1C(=O)NC1CC1 [2-G06, (3R)-N-cyclopropyl-2-(prop-2-enoyl)-1,2,3,4-tetrahydroisoquinoline-3-carboxamide] | 95.7541%
6 | CN(C)C(=O)c1csc(C(=O)CCl)c1 [10-I07, 5-(2-chloroacetyl)-N,N-dimethylthiophene-3-carboxamide] | 105.981%
7 | C=CC(=O)N1CCC(C(=O)N(C)Cc2ccon2)CC1 [2-I14, N-methyl-N-[(1,2-oxazol-3-yl)methyl]-1-(prop-2-enoyl)piperidine-4-carboxamide] | 86.7992%
8 | C=CC(=O)N(CCO)c1ccc(C(=O)O)cc1 [1-M10, 4-[N-(2-hydroxyethyl)prop-2-enamido]benzoic acid] | 88.6398%
9 | O=C(c1ccccc1)c1cc(Cl)ccc1N1C(=O)C=CC1=O [10-M16, 1-(2-benzoyl-4-chlorophenyl)-2,5-dihydro-1H-pyrrole-2,5-dione] | 57.9778%
10 | COc1ccccc1CN(C)C(=O)CCl [6-C09, 2-chloro-N-[(2-methoxyphenyl)methyl]-N-methylacetamide] | 89.7905%
11 | Cn1c(=O)oc2cc(C(=O)CCl)ccc21 [10-F07, 6-(2-chloroacetyl)-3-methyl-2,3-dihydro-1,3-benzoxazol-2-one] | 44.886%
12 | C=CC(=O)N(CC)Cc1nc2ccsc2c(=O)[nH]1 [3-P16, N-ethyl-N-({4-oxo-3H,4H-thieno[3,2-d]pyrimidin-2-yl}methyl)prop-2-enamide] | 108.146%
13 | CC(C#N)CSc1ccccc1NC(=O)CCl (stereo not drawn) [6-K16, 2-chloro-N-{2-[(2-cyano-2-methylethyl)sulfanyl]phenyl}acetamide] | 86.757%
14 | Cc1cc(C(=O)CCl)c(C)n1-c1ccc(OC(F)(F)F)cc1 [10-G04, 2-chloro-1-{2,5-dimethyl-1-[4-(trifluoromethoxy)phenyl]-1H-pyrrol-3-yl}ethan-1-one] | 98.344%
15 | O=C1C=CC(=O)N1c1ccccc1Sc1ccc(Cl)cc1 [10-A03, 1-{2-[(4-chlorophenyl)sulfanyl]phenyl}-2,5-dihydro-1H-pyrrole-2,5-dione] | 28.6772%
16 | Cc1noc(C)c1COC1CCN(C(=O)C(C)Cl)C1 (stereo not drawn) [7-O14, 2-chloro-1-{3-[(3,5-dimethyl-1,2-oxazol-4-yl)methoxy]pyrrolidin-1-yl}propan-1-one] | 78.3744%
17 | CCCc1ccc(C(=O)CCl)cc1 [10-C04, 2-chloro-1-(4-propylphenyl)ethan-1-one] | 109.254%
18 | O=C(CCl)Nc1cccc(Oc2ccccc2)c1 [4-P19, 2-chloro-N-(3-phenoxyphenyl)acetamide] | 96.6142%
19 | O=C(CCl)NC1CC(=O)N(c2cccc(C(F)(F)F)c2)C1 (stereo not drawn) [5-E09, 2-chloro-N-{5-oxo-1-[3-(trifluoromethyl)phenyl]pyrrolidin-3-yl}acetamide] | 100.2%
20 | C=CC(=O)NCC(=O)c1scc(C)c1Cl [1-D16, N-[2-(3-chloro-4-methylthiophen-2-yl)-2-oxoethyl]prop-2-enamide] | 44.1609%
21 | C=CC(=O)NCc1c(Cl)c(C(F)(F)F)nn1C [2-J07, N-{[4-chloro-1-methyl-3-(trifluoromethyl)-1H-pyrazol-5-yl]methyl}prop-2-enamide] | 87.88%
22 | Cc1cc(CO[C@H]2CC[C@H](NC(=O)CCl)CC2)on1 [6-K19, 2-chloro-N-[(1r,4r)-4-[(3-methyl-1,2-oxazol-5-yl)methoxy]cyclohexyl]acetamide] | 92.9756%
23 | CC(C)NC(=O)C(C#N)=Cc1c(Cl)nc2ccccn12 [9-A11, 3-{2-chloroimidazo[1,2-a]pyridin-3-yl}-2-cyano-N-(propan-2-yl)prop-2-enamide] | 91.8423%
24 | Cc1cc(NC(=O)CN(C)C(=O)C(C)Cl)no1 (stereo not drawn) [7-M19, 2-chloro-N-methyl-N-{[(5-methyl-1,2-oxazol-3-yl)carbamoyl]methyl}propanamide] | 81.8107%
25 | C=CC(=O)N(Cc1ccc(F)cn1)c1cnn(C2CCCC2)c1C [1-D11, N-(1-cyclopentyl-5-methyl-1H-pyrazol-4-yl)-N-[(5-fluoropyridin-2-yl)methyl]prop-2-enamide] | 86.846%
26 | CC(Cl)C(=O)N(C)CCn1c(=O)oc2ccccc21 (stereo not drawn) [7-H15, 2-chloro-N-methyl-N-[2-(2-oxo-2,3-dihydro-1,3-benzoxazol-3-yl)ethyl]propanamide] | 82.4715%
27 | Cc1cc(C(=O)CCl)c(C)n1-c1ccccc1 [10-L20, 2-chloro-1-(2,5-dimethyl-1-phenyl-1H-pyrrol-3-yl)ethan-1-one] | 100.682%

Row | SMILES | % of control remaining
28 | CCC(=O)Nc1ccc(C(=O)CCl)cc1 [10-C03, N-[4-(2-chloroacetyl)phenyl]propanamide] | 111.903%
29 | CS(=O)(=O)N1CCc2cc(C(=O)CCl)ccc21 [10-B19, 2-chloro-1-(1-methanesulfonyl-2,3-dihydro-1H-indol-5-yl)ethan-1-one] | 18.0791%
30 | COC(=O)c1ccccc1NC(=O)CCl [5-B12, methyl 2-(2-chloroacetamido)benzoate] | 89.6081%
31 | C=CC(=O)N(Cc1c(F)cc(C)cc1Cl)C1CCCOCC1 (stereo not drawn) [2-A13, N-[(2-chloro-6-fluoro-4-methylphenyl)methyl]-N-(oxepan-4-yl)prop-2-enamide] | 81.8585%
32 | CC(Cl)C(=O)NCc1cc(-c2ccccc2)on1 (stereo not drawn) [7-A13, 2-chloro-N-[(5-phenyl-1,2-oxazol-3-yl)methyl]propanamide] | 82.868%
33 | Cc1ccc2nc(-c3ccc(N4C(=O)C=CC4=O)cc3)sc2c1 [10-K18, 1-[4-(6-methyl-1,3-benzothiazol-2-yl)phenyl]-2,5-dihydro-1H-pyrrole-2,5-dione] | 99.1233%
34 | CC(Cl)C(=O)N1CCN(CCOc2ccc3c(c2)CCC3)CC1 (stereo not drawn) [6-H17, 2-chloro-1-{4-[2-(2,3-dihydro-1H-inden-5-yloxy)ethyl]piperazin-1-yl}propan-1-one] | 64.6128%
35 | COc1ccc(CCN2C(=O)C=CC2=O)cc1 [10-A05, 1-[2-(4-methoxyphenyl)ethyl]-2,5-dihydro-1H-pyrrole-2,5-dione] | 35.8465%
36 | CSc1ccc(C(=O)CCl)cc1 [10-E07, 2-chloro-1-[4-(methylsulfanyl)phenyl]ethan-1-one] | 0%
37 | C=CC(=O)N1CCC(n2ncc3ccccc32)CC1 [1-K22, 1-[4-(1H-indazol-1-yl)piperidin-1-yl]prop-2-en-1-one] | 95.6652%
38 | Cc1cc(C(=O)CCl)c(C)n1-c1cccc(Cl)c1 [10-N18, 2-chloro-1-[1-(3-chlorophenyl)-2,5-dimethyl-1H-pyrrol-3-yl]ethan-1-one] | 92.4216%
39 | CC(C#N)Oc1ccc(C=C(C#N)C(=O)Nc2ccccc2Cl)cc1 (stereo not drawn) [9-E05, N-(2-chlorophenyl)-2-cyano-3-[4-(1-cyanoethoxy)phenyl]prop-2-enamide] | 89.259%
40 | Cc1nc(C)c(C(=O)CCl)o1 [10-N08, 2-chloro-1-(2,4-dimethyl-1,3-oxazol-5-yl)ethan-1-one] | 41.4572%
41 | CC(Cl)C(=O)Nc1ccccc1Sc1ccccc1 (stereo not drawn) [6-H10, 2-chloro-N-[2-(phenylsulfanyl)phenyl]propanamide] | 56.4224%
42 | O=C(CCl)Nc1ccc(Oc2ccccc2)cc1 [4-J09, 2-chloro-N-(4-phenoxyphenyl)acetamide] | 97.6493%
43 | N#CC(=Cc1ccccc1OC(F)F)C(=O)Nc1ccccc1Cl [9-M21, N-(2-chlorophenyl)-2-cyano-3-[2-(difluoromethoxy)phenyl]prop-2-enamide] | 89.5309%
44 | Cc1n[nH]c(C)c1C=C(C#N)C(=O)Nc1cc(Cl)cc(Cl)c1 [8-M08, 2-cyano-N-(3,5-dichlorophenyl)-3-(3,5-dimethyl-1H-pyrazol-4-yl)prop-2-enamide] | 68.3209%
45 | CC(Cl)C(=O)Nc1c(C(C)C)cccc1C(C)C (stereo not drawn) [4-B15, N-[2,6-bis(propan-2-yl)phenyl]-2-chloropropanamide] | 91.4384%
46 | CCc1ccc(NC(=O)C(C#N)=Cc2cccnc2)cc1 [8-G04, 2-cyano-N-(4-ethylphenyl)-3-(pyridin-3-yl)prop-2-enamide] | 83.8205%
47 | O=C1C=CC(=O)N1c1ccccc1Sc1ccccc1 [10-K12, 1-[2-(phenylsulfanyl)phenyl]-2,5-dihydro-1H-pyrrole-2,5-dione] | 28.0538%
48 | CS(=O)(=O)N1CCCc2cc(C(=O)CCl)ccc21 [10-H19, 2-chloro-1-(1-methanesulfonyl-1,2,3,4-tetrahydroquinolin-6-yl)ethan-1-one] | 22.9106%
49 | COCc1ncc2c(n1)CC1CCC2N1C(=O)C(C)Cl (stereo not drawn) [7-M20, 2-chloro-1-[5-(methoxymethyl)-4,6,12-triazatricyclo[7.2.1.0,2,7]dodeca-2,4,6-trien-12-yl]propan-1-one] | 81.4142%
50 | CC(CO)(Cc1ccc(F)cc1)NC(=O)CCl (stereo not drawn) [7-F06, 2-chloro-N-{2-[(4-fluorophenyl)methyl]-1-hydroxypropan-2-yl}acetamide] | 78.5065%
51 | N#Cc1ccc(N2C(=O)C=CC2=O)cc1 [10-B09, 4-(2,5-dioxo-2,5-dihydro-1H-pyrrol-1-yl)benzonitrile] | 24.9367%
52 | CCc1cccc(CC)c1NC(=O)CCl [4-F10, 2-chloro-N-(2,6-diethylphenyl)acetamide] | 103.86%
53 | COc1ccc(C(=O)CCl)c(OC)c1 [10-G18, 2-chloro-1-(2,4-dimethoxyphenyl)ethan-1-one] | 111.748%
54 | C=CC(=O)NCCc1nc(C)cs1 [2-D05, N-[2-(4-methyl-1,3-thiazol-2-yl)ethyl]prop-2-enamide] | 94.8278%
